HT1080-NT tox: kills 2HG-producing HT-1080-NT fibrosarcoma cells | Potency, µM (top dose mostly 46.1 µM), inactives show top-dose activity, negative = less viability, usual class: cytotoxic | actives 1.6% (n = 360,000) | AID 686970 | HT-1080-NT fibrosarcoma viability, CellTiter-Glo ATP luminescence, 48 h;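 note: NT is the 2HG producing partner of a matched IDH1 knockdown line; potency is the fitted concentration of half-maximal effect; 0% = DMSO-treated cells and -100% = media-only wells without cells; nearly all actives have a fitted effect of over 55% in size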
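HT-1080-NT fibrosarcoma cells (2HG-overproducing), 750 cells/well in RPMI with 5% FBS, dosed after 2 h and incubated 48 h at 37C. CellTiter-Glo luminescence normalized to DMSO and no-cell wells; concentration-response curves fitted and classed.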
DT40 TDP1 CPT: DT40-hTDP1 cell growth loss with CPT | chicken DT40 Tdp1-/-;hTDP1 cells + 20 nM CPT, ATP luminescence, 48 h | actives 12% (n = 420,000) | AID 686979 | Potency, µM (doses to about 46.2 µM), without a hit: at the highest dose activity change, negative = growth inhibition, usual class: inhibitors; note: potency is the fitted concentration of half-maximal effect; nearly all actives have a fitted effect of over 55% in size
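Chicken DT40 Tdp1-/- cells stably complemented with human TDP1 were seeded at 400 cells/well in medium containing 20 nM camptothecin, exposed to pin-transferred compounds, and grown at 37 °C for at least 48 hr. Viability was read as ATP luminescence.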
DT40 TDP1 no CPT: qHTS for Inhibitors of human tyrosyl-DNA phosphodiesterase 1 (TDP1): qHTS in cells in absence of CPT | DT40 Tdp1-/- hTDP1 cells, no CPT, ATP luminescence, 48 h | Potency, µM (series often up to 46.2 µM), for the others: top-dose activity change, negative = growth inhibition, hits mostly inhibitors | actives 15% (n = 420,000) | AID 686978, 2013; note: potency is the fitted concentration of half-maximal effect; nearly all actives have a fitted effect of over 55% in size
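Camptothecin absent (DMSO only). Human TDP1-complemented DT40 knockout cells, 400 cells/well, 37 °C for minimum 48 hr; ATP measured via CellTiter-Glo, 30 min dark incubation, luminescence.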
IL-1B inflam inh: inflammasome signaling inhibition, IL-1 beta readout; actives 4.7% (n = 360,000); THP-1 LPS/ATP IL-1B secretion, AlphaLISA, 16 h; hits give low values; activity change, % at 57.5 µM; in the data active = activity change below about -50%; inconclusive = mostly about -30% to -49%
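THP-1 cells pretreated 1 hr with compounds (up to 57.5 uM final), then stimulated with LPS (250 ng/mL final) plus ATP (1.25 mM final); secreted IL-1B measured by AlphaLISA after 16 hr, decreased signal indicating inhibition.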
HT1080 IDH1KD tx: kills HT-1080 cells with IDH1 knockdown; Potency, µM (titrated, usually from 46.1 µM), without a hit: at the top dose activity, negative = toxicity, usual class: cytotoxic; HT-1080 IDH1 knockdown viability, ATP luminescence, 48 h; actives 2% (n = 360,000); AID 686971;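 note: potency is the fitted concentration of half-maximal effect; 0% = DMSO wells and -100% = cell-free medium wells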
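HT-1080-IDH1KD cells (IDH1 knocked down), 750/well in RPMI with 5% FBS, treated with compound 48 h at 37 degrees C. Viability by CellTiter-Glo luminescence, normalised to DMSO and no-cell wells; concentration-response curves classed.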
* hit, by the source's call; i = inactive; u = inconclusive; x = no result given; [ ] = remark or other dose. The list is not random: actives were taken first. Their share in the collection is about 19%. Unless noted, calls come from the whole dose curve; as a rule, active = well fitted curve in the direction sought with a large enough effect; inconclusive = small, poorly fitted or top-dose-only effect, or another doubt; inactive = no such curve, though single readings can be large; an effect the other way counts as inactive or inconclusive. Unless noted, % is set by controls: 0 for no effect and ±100 for the full control effect.

SMILES	HT1080-NT tox	DT40 TDP1 CPT	DT40 TDP1 no CPT	IL-1B inflam inh	HT1080 IDH1KD tx
CC(C)(C)c1ccc2c(c1)OC(C(=O)N/N=C\c1ccc[nH]1)CO2 (stereo not given)	u	u	u	-12.1	3.66µM*
CC(=O)c1c(C)nn(CC(O)Cn2c3c(c4cc(C)ccc42)CCCC3=O)c1C (stereo not given)	-2.5%	u	u	-62.2*	-4.0%
COc1ccc(NC(=O)c2cc(C3CC3)nc3c2c(C)nn3-c2ccccc2)c(OC)c1	x	-20.0%	u	x	x
COC(=O)CN(c1ccccc1)S(=O)(=O)c1ccc(F)cc1	5.1%	-8.7%	-17.8%	12.3	4.4%
CCCC[C@@H](CNC)NC[C@H](Cc1ccc(O)cc1)NCCc1ccc(OCC)cc1	u	5.17µM*	3.26µM*	-26.8	-24.0%
Cc1ccc(C)c(NS(=O)(=O)c2cc(C(=O)NCc3ccccn3)ccc2C)c1	-1.6%	u	29.1µM*	-3.2	-7.9%
Cc1ccc(-c2nc3ccccn3c2Nc2ccc3c(c2)OCCO3)s1	x	-15.2%	-4.7%	x	x
CCOc1ccc(/C=C/C(=O)Nc2ccc3nc(N(CC)CC)cc(C)c3c2)cc1OC	x	5.17µM*	10.3µM*	x	x
CCN1CCN(c2ccc(S(=O)(=O)N3CCCCC3)cc2NC(=O)/C=C/c2cccc(OC)c2OC)CC1	-20.8%	u	16.4µM*	i	-5.4%
COc1ccccc1CNC(=O)C(CC(C)C)N1Cc2ccccc2C1=O (stereo not given)	x	9.2µM*	20.6µM*	x	x
O=C(N/N=C/c1ccc(F)cc1)c1cc(-c2ccco2)nc2ccccc12	u	11.6µM*	13µM*	27.6	16.4µM*
O=C(Cc1ccccc1)Nc1sc2c(c1C(=O)Nc1ccc(Br)cc1)CCCC2	x	11.6µM*	20.6µM*	x	x
CCN(CC)S(=O)(=O)c1cc(NC(=O)c2ccc(-n3cncn3)c([N+](=O)[O-])c2)ccc1C	-15.9%	u	23.1µM*	-23.1	-19.2%
COc1ccc(-c2oc(=O)c3cc(OC)c(OC)cc3c2/C=C/c2ccc([N+](=O)[O-])cc2)cc1	0.0%	u	u	-2.3	-5.0%
CC(C)C[C@H]1CN(CCCC[C@@H]2CNC(=O)C(=O)N2CC2CCCCC2)C(=O)C(=O)N1CCc1ccc(O)cc1	10.3%	-6.7%	-5.4%	27.3	18.2%
Cc1cccc(-c2cc3nc4c(c(N5CCCC(O)C5)n3n2)CCC4)c1 (stereo not given)	u	u	25.9µM*	x	u
CC(C)N1C(=O)/C(=C\c2nc3ccccc3c(=O)n2-c2ccccc2)c2ccccc21	u	23.1µM*	16.4µM*	-106.3*	u
CCC(=O)N1CCc2cc(CNS(=O)(=O)c3cc(OC)ccc3OC)ccc21	x	-0.6%	-1.4%	x	x
COc1ccc(CCNC(=O)Cn2c(=O)n(-c3cc(OC)c(OC)c(OC)c3)c(=O)c3ccccc32)cc1OC	x	-2.7%	1.7%	x	x
Cc1csc(=O)n1CCC(=O)N(C)Cc1c(F)cccc1Cl	10.9%	u	16.4µM*	11.0	1.0%
CC(=O)N1CCc2cc(Br)cc(S(=O)(=O)CCC(=O)N3CCN(c4ccccc4)CC3)c21	x	2.1%	-4.1%	x	x
CC(C)(C)CNC(=O)c1cccc2c1C(=O)c1ccc(-c3cc4ccccc4o3)cc1S2(=O)=O	0.0%	16.4µM*	u	21.8	5.1%
Cc1oc2ccc(O)c(CN3CCCC3)c2c1C(=O)Nc1ccc(C(C)C)cc1	x	23.1µM*	23.1µM*	x	x
CC(C)C[C@H]1CN([C@@H](CC(C)C)CN2CCCC2CN2C(=S)NC[C@@H]2Cc2ccc(O)cc2)C(=S)N1CC1CCCCC1 (stereo not given in full)	1.7%	u	u	-1.8	3.0%
CCc1nc2ccccc2n1CCc1ccccc1	10.5%	-29.3%	u	-8.0	-0.5%
SMILES	HT1080-NT tox	DT40 TDP1 CPT	DT40 TDP1 no CPT	IL-1B inflam inh	HT1080 IDH1KD tx
CCc1ccc2c(CN3CCN(Cc4ccccc4)CC3)cc(=O)oc2c1	-10.3%	-23.1%	u	-61.2*	-17.7%
O=C(CCn1c(=O)[nH]c2ccsc2c1=O)N1CCN(c2cccc(Cl)c2)CC1	-1.4%	-11.0%	u	-10.2	u
CC(=O)N1CCCC(C(=O)c2ccc3c4c(cccc24)CC3)C1 (stereo not given)	4.5%	-27.8%	23.1µM*	5.1	4.1%
Cc1ccc(NC(=O)CN2C(=O)NC3(CCCc4ccccc43)C2=O)cc1S(=O)(=O)N1CCOCC1 (stereo not given)	-10.7%	-9.3%	u	-9.6	9.6%
O=S(=O)(Nc1ccc(F)c(C(F)(F)F)c1)c1ccc(N2CCCCS2(=O)=O)cc1	x	20.6µM*	11.6µM*	x	x
COc1ccc(-c2sc(Nc3ccccc3)n[n+]2C)c(C)c1C	-0.6%	20.6µM*	20.6µM*	89.4	0.0%
CC(NC(=O)C1CC1)C(c1cccs1)N1CCOCC1 (stereo not given)	1.7%	-9.8%	5.2%	-8.9	-3.9%
COc1cc(-c2ccc3cc(OC)c(OC)c(OC)c3c2)cc(OC)c1OC	u	20.6µM*	u	6.9	u
Cc1ccc(C)c(N2CCN(C(=O)C3CCCN(S(=O)(=O)c4cccc5nonc45)C3)CC2)c1 (stereo not given)	x	9.2µM*	6.51µM*	x	x
COc1ccc(-n2nc(C(=O)NCC(=O)NCc3cccc(F)c3)c3ccccc3c2=O)cc1Cl	-1.3%	-24.8%	u	-8.0	-8.2%
CC(C)c1ccc(C(=O)NNC(=O)c2ccncc2)cc1	-1.7%	-6.9%	-1.9%	16.0	2.6%
CS(=O)(=O)Nc1ccc(C2=NN(S(=O)(=O)c3ccc(F)cc3)C(c3ccco3)C2)cc1 (stereo not given)	u	-29.3%	-3.9%	17.7	u
CC(C)CC(=O)n1sc(NC(=O)c2ccccc2)nc1=O	15.4%	14.6µM*	20.6µM*	u	12.8%
COc1cccc(NC(=O)c2ccc3nc(C)c(N(C)Cc4ccc(NC(C)=O)cc4)n3c2)c1	5.0%	u	-29.2%	-19.0	2.7%
CC1(C(=O)O)CCN1C(=O)c1cccc(C(F)(F)F)c1 (stereo not given)	2.0%	9.1%	-7.1%	11.3	10.9%
Cc1ccc(S(=O)(=O)N2CCN(C(=O)COC(=O)CCOc3ccccc3)CC2)c(C)c1	-0.1%	u	-1.7%	-3.3	-0.7%

Bioassay records (PubChem)
